{"source": "PubChem BioAssay AID1662", "about": "(Broad Institute, 2009)", "note": "Among all 300,000 compounds or so, about 4,000 (1.3%) were called active. Many of the other results were omitted from the sample, so actives are more common in it than they were. A number with no mark means an inactive call.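 The calls were made as follows: active = mean replicate score, as percent of positive control median, at least 50; inconclusive = mean below 50 but one replicate at or above 50; inactive = mean and every replicate below 50.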", "data": [{"assay": "kanamycin survival loss of SKKanGAS strain – BacTiter-Glo luminescence, streptokinase expression inhibitor project, primary screen (AID 1662);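 also: strain carries kanamycin resistance gene driven by streptokinase promoter and grows in 40 µg/ml kanamycin; loss of luminescence reflects streptokinase promoter inhibition or plain growth inhibition; 0% = median of DMSO wells and 100% = positive control at its reference dose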", "conditions": "S. pyogenes SKKanGAS, kanamycin growth, 6 h, at 7.5 µM, stronger effect = higher value", "values": [{"compound": "CN(C)Cc1ccc(F)cc1Sc1cc(Cl)ccc1Cl", "inhibition": "-3.54%"}, {"compound": "Brc1ccccc1C1Nc2cccc3cccc(c23)N1", "inhibition": "56.8% (active)"}, {"compound": "Cc1[nH]n(-c2ccc(Cl)cc2)c(=O)c1/C=N/n1c(C)nc2ccccc2c1=O", "inhibition": "69.1% (active)"}, {"compound": "CC(C)COC(=O)n1c(=O)oc2ccc(S(=O)(=O)N3CCCCC3)cc21", "inhibition": "-4.31%"}, {"compound": "O=C(NCc1nnc(SCC(=O)N2CCCc3ccccc32)o1)c1ccccc1F", "inhibition": "3.7%"}, {"compound": "COc1ccccc1NC(=O)CSc1nc2sc3c(c2c(=O)n1-c1ccccc1)CCN(C)C3", "inhibition": "-17%"}, {"compound": "Cc1ccc(C(CNC(=O)Nc2cccc(C)c2)N2CCN(C)CC2)cc1", "note": "(stereo unspecified)", "inhibition": "-5.31%"}, {"compound": "COc1ccc(Cl)cc1NC(=O)CN(C)Cc1ccc(OC)c(OC)c1", "inhibition": "19.7%"}, {"compound": "COc1ccc(N2CCN(CCCNC(=O)C3CCN(S(=O)(=O)N4CCOCC4)CC3)CC2)cc1", "inhibition": "0.276%"}, {"compound": "O=C1c2ccccc2C(=O)C1c1ccccc1F", "inhibition": "0.629%"}, {"compound": "O=[N+]([O-])c1ccc(S(=O)(=O)Nc2cccc(-c3ccc(N4CCCC4)nn3)c2)cc1", "inhibition": "0.0506%"}, {"compound": "O=C(CCCO)N/N=C/c1cc(Br)ccc1O", "inhibition": "-3.72%"}, {"compound": "COc1ccccc1NC(=S)N1CCN(c2ccc(F)cc2)CC1", "inhibition": "-4.99%"}, {"compound": "CC1(c2ccccc2)NC(=O)N(CC(=O)Nc2cc(Cl)ccc2N2CCOCC2)C1=O", "note": "(stereo unspecified)", "inhibition": "-3.7%"}, {"compound": "COc1ccc(C(=O)NNC(=S)NC(=O)c2ccccc2)cc1", "inhibition": "91.7% (active)"}, {"compound": "COc1ccccc1C1C(C(N)=O)=C(C)Nc2nc(CCCO)nn21", "note": "(stereo unspecified)", "inhibition": "-3.27%"}, {"compound": "FC(F)(F)c1cc(-c2ccco2)nc(NCc2ccc(Cl)cc2)n1", "inhibition": "65.4% (active)"}, {"compound": "Cc1cc(C)c2nc(-c3cccnc3)cc(C(=O)Nc3ccc(S(=O)(=O)Nc4onc(C)c4C)cc3)c2c1", "inhibition": "64.7% (active)"}, {"compound": "Cn1c(SCC(=O)Nc2ccc(Cl)cc2)nc(O)cc1=O", "inhibition": "112% (active)"}, {"compound": "COc1cc2c(cc1NC(=O)COC(=O)/C=C/c1ccccc1)oc1ccccc12", "inhibition": "-12.9%"}, {"compound": "O=C(NC1CC1)c1ccc(-c2ccccc2)cc1", "inhibition": "1.81%"}, {"compound": "O=C(Cc1ccc(S(=O)(=O)N2CCOCC2)s1)NCCOc1ccccc1F", "inhibition": "2.98%"}, {"compound": "CCN(CC(=O)Nc1cc(Cl)ccc1C)C(=O)CN1C(=O)NC2(CCCC2)C1=O", "inhibition": "9.28%"}, {"compound": "Cc1cccc(NC(=S)Nc2ccc3cn[nH]c3c2)c1", "inhibition": "2.46%"}, {"compound": "COc1cc(C(=O)NCC(=O)N2CC=C(c3ccccc3)CC2)cc(OC)c1OC", "inhibition": "9.79%"}, {"compound": "COc1ccc(-n2cnnc2SCC(=O)Nc2cccc([N+](=O)[O-])c2)cc1", "inhibition": "-8.4%"}, {"compound": "C=CCNC(=S)NNC(=O)c1cc(Cl)ccc1OC", "inhibition": "3.23%"}, {"compound": "CCCCCCCCc1c(O)nc(-n2[nH]c(C)c(CCO)c2=O)[nH]c1=O", "inhibition": "9.64%"}, {"compound": "CC(C)Cc1oc(C(=O)O)cc1CN", "inhibition": "4.13%"}, {"compound": "COc1ccc(Sc2nc(-c3ccccc3)ncc2OC)cc1", "inhibition": "0.835%"}, {"compound": "Cc1cccc([C@@H]2[C@@H]3C(=O)N(C)C(=O)[C@@H]3[C@@H]3C(=O)Nc4ccccc4C(=O)N23)c1", "inhibition": "1.01%"}, {"compound": "O=C(N/N=C/c1cc([N+](=O)[O-])ccc1O)/C(=C\\c1cccs1)NC(=O)c1ccccc1", "inhibition": "83.5% (active)"}, {"compound": "O=c1cc(C(F)(F)F)[nH]c(=O)n1C1CCCCC1", "inhibition": "11.3%"}, {"compound": "O=C(Nc1ccc(Cl)c(Cl)c1)N1CC=C(c2ccccc2)CC1", "inhibition": "58.4% (active)"}, {"compound": "COC(CNC(=O)c1ccc2c(c1)ncn2-c1cc(C)cc(C)c1)OC", "inhibition": "0.722%"}, {"compound": "Cc1ccc(C(C)C)cc1OCC(=O)Nc1ccccc1N1CCCC1", "inhibition": "69.7% (active)"}, {"compound": "NCC(=O)c1cccc2ccc[n+]([O-])c12", "inhibition": "-3.82%"}, {"compound": "CSc1ccc(S(=O)(=O)Nc2cccc(F)c2)cc1", "inhibition": "7.04%"}, {"compound": "CC(=O)Nc1cccc(C(=O)OCC(=O)Nc2nnc(-c3ccccc3)o2)c1", "inhibition": "13.3%"}, {"compound": "CCOC(=O)C1=C(CCc2ccccc2)NC(=O)NC1c1ccc2ccccc2c1", "note": "(stereo unspecified)", "inhibition": "19.2%"}, {"compound": "O=C(Nc1ccc(F)cc1)c1ccc(S(=O)(=O)NCc2cccnc2)cc1", "inhibition": "-0.655%"}, {"compound": "Cc1occc(=O)c1OCc1c(Cl)cccc1Cl", "inhibition": "1.59%"}, {"compound": "Cc1ccccc1Nc1c([N+](=O)[O-])ccc2nonc12", "inhibition": "4.67%"}, {"compound": "CN(CCc1ccccn1)C(=O)c1ccc(OC2CCN(Cc3ccccn3)CC2)cc1", "inhibition": "15.2%"}, {"compound": "CS(=O)(=O)c1ccc(Cl)c(NC(=O)Nc2ccccc2)c1", "inhibition": "-0.376%"}, {"compound": "COc1ccccc1CNC(=O)CSc1nc(=O)n(Cc2ccncc2)c2c1CCC2", "inhibition": "49.6% (active)"}, {"compound": "O=C(O)c1cccnc1Sc1ncnc2sc3c(c12)CCC3", "inhibition": "-1.33%"}, {"compound": "CCOC(=O)C1(Cc2ccccc2C)CCCN(C(=O)CN2C(=O)CSC2=O)C1", "note": "(stereo unspecified)", "inhibition": "5.85%"}, {"compound": "O=c1[nH]c(CCl)nc2cc(-c3ccc(Cl)cc3)sc12", "inhibition": "29.5%"}, {"compound": "COc1cc2ccccc2cc1C(=O)N(CCN(C)C)c1nc2c(F)cccc2s1", "inhibition": "0.17%"}, {"compound": "CCCCCCn1c(SCC(=O)c2ccccc2)nc2c1c(=O)[nH]c(=O)n2C", "inhibition": "73.3% (active)"}, {"compound": "COc1cccc(CSc2nc3nc(C)cc(C)n3n2)c1", "inhibition": "3.04%"}, {"compound": "Cc1ccc2c(C)c(C(=O)N3CCN(c4ccncc4)CC3)oc2c1C", "inhibition": "4.31%"}, {"compound": "Cc1cccc(-c2nc3ccccc3c(=O)n2NC(=O)Cc2ccc(Cl)cc2)c1", "inhibition": "-2.71%"}, {"compound": "O=C(Nc1ccc2oc(-c3ccccc3F)nc2c1)c1ccco1", "inhibition": "-5.59%"}, {"compound": "Clc1ccc(C2=CSC3=Nc4cccc5cccc(c45)N23)cc1", "inhibition": "58.7% (active)"}, {"compound": "O=C(NNC1=C(C(=O)C(F)(F)F)CCC1)c1ccncc1", "inhibition": "18.5%"}, {"compound": "Cc1ccc(-c2nn(-c3ccccc3)cc2/C=N/NC(=O)c2ccc3c(c2)OCO3)cc1", "inhibition": "11.9%"}, {"compound": "CCOP(=O)(OCC)C(Nc1cccc(C)c1)c1ccc(F)cc1", "note": "(stereo unspecified)", "inhibition": "-2.54%"}, {"compound": "Fc1ccccc1CNC(=S)Nc1ccc(Cl)cc1", "inhibition": "18%"}, {"compound": "CCn1c(SCC(=O)NC2CC2)nnc1-c1ccccn1", "inhibition": "0.558%"}, {"compound": "COc1cc(/C=N/Nc2nc3ccccc3s2)ccc1O", "inhibition": "-7.58%"}, {"compound": "Cc1cccc(CSc2nnc(NC(=O)CSc3nnc(C)s3)s2)c1", "inhibition": "7.83%"}, {"compound": "Cc1cccc(NC(=S)Nc2ccc(Br)cc2)c1", "inhibition": "5.45%"}, {"compound": "CCCCc1nc(NCc2ccccc2)c(C#N)c2c1CCCC2", "inhibition": "60% (active)"}, {"compound": "COc1ccc(S(=O)(=O)N2CCOC23CCN(S(=O)(=O)c2ccc([N+](=O)[O-])cc2)CC3)cc1", "inhibition": "2.41%"}, {"compound": "O=C(Cn1cnc2ccccc21)Nc1ccccc1-c1ccccc1", "inhibition": "0.579%"}, {"compound": "CSc1c(SCc2ccccc2)cnn(Cc2ccccc2)c1=O", "inhibition": "66.2% (active)"}, {"compound": "COc1ccccc1NC(=O)CSc1nc2sc(C)c(C)c2c(=O)n1Cc1ccco1", "inhibition": "52.6% (active)"}, {"compound": "COc1ccc(Cl)cc1N(CC(=O)N1CCCCC1)S(C)(=O)=O", "inhibition": "-8.05%"}, {"compound": "CCOc1cc(N2CCOCC2)c(OCC)cc1NC(=O)c1cc(C)nc2ccccc12", "inhibition": "6.5%"}, {"compound": "O=C(c1cccc(F)c1)N1CCN(c2ccc([N+](=O)[O-])c3cccnc23)CC1", "inhibition": "-4.2%"}, {"compound": "CN(C(=O)Nc1ccc(Cl)cc1)n1cnc2ccccc2c1=O", "inhibition": "3.63%"}, {"compound": "CC(=O)CCC(=O)c1ccc2ccccc2c1", "inhibition": "3.19%"}, {"compound": "CC1CCCCN1S(=O)(=O)c1ccc(C(=O)Nc2nnc(-c3cccs3)o2)cc1", "note": "(stereo unspecified)", "inhibition": "99.8% (active)"}, {"compound": "CC(C)(C)N1C(=O)[C@H]2[C@@H](c3ccc(Br)cc3)N3C(=O)N(c4cccc(Cl)c4)C(=O)[C@@]3(C)[C@H]2C1=O", "inhibition": "-0.18%"}, {"compound": "CCOc1ccc2nc(NC(=O)CSc3nc4c(c(=O)n(C)c(=O)n4C)n3CC)sc2c1", "inhibition": "4.34%"}, {"compound": "COc1ccc(S(=O)(=O)NCc2cccnc2)cc1NC(=O)c1ccc(C)cc1", "inhibition": "-12.6%"}, {"compound": "CCC(=C/c1sc2ccc3ccccc3c2[n+]1C)/C=C1\\Sc2ccc3ccccc3c2N1C", "inhibition": "69.5% (active)"}, {"compound": "COc1ccccc1C(C)NC(=O)Cc1ccsc1", "note": "(stereo unspecified)", "inhibition": "5.44%"}, {"compound": "Cc1noc(C)c1CSCC(=O)Nc1nc2ccc(Oc3ccccc3)cc2s1", "inhibition": "51.3% (active)"}, {"compound": "Cc1nnc(SCC(=O)NC2CCCC2)s1", "inhibition": "-0.971%"}, {"compound": "COc1ccc(CC(=O)N/N=C/c2cc([N+](=O)[O-])cc(Br)c2O)cc1", "inhibition": "61.6% (active)"}, {"compound": "CN(Cc1ccccc1)C(=O)c1ccc(NC2=NC3CS(=O)(=O)CC3S2)cc1", "note": "(stereo unspecified)", "inhibition": "-1.29%"}, {"compound": "COc1ccccc1-c1n[nH]c2c1[C@H](C)CC[C@H]2C(C)C", "inhibition": "91.1% (active)"}, {"compound": "O=C(COC(=O)c1ccccc1SCC(=O)N1CCCC1)Nc1ccccc1OC(F)F", "inhibition": "34%"}, {"compound": "CCN(CC)S(=O)(=O)c1ccc(N(C)Cc2ccc(C(F)(F)F)cc2)nc1", "inhibition": "-5.95%"}, {"compound": "C=CCC(C(=O)c1ccccc1)[N+](C)(C)CC=C", "note": "(stereo unspecified)", "inhibition": "2.59%"}, {"compound": "CCOCCCNC(=S)N1CCC(NC(=O)C2CCCCC2)CC1", "inhibition": "-0.571%"}, {"compound": "Cc1cccc(NC(=O)C2CCN(C(=O)NC3CCCCC3)CC2)c1", "inhibition": "3.22%"}, {"compound": "O=C(Nc1ccccc1F)c1ccc2c(c1)OCO2", "inhibition": "2.8%"}]}]}
